BAZ2B inh: qHTS Assay for Inhibitors of BAZ2B; Bromodomain adjacent to zinc finger domain protein 2B (Homo sapiens), Q9UIF8; Potency, µM (titrated, usually from 114 µM), hits mostly inhibitors; AlphaScreen BAZ2B-H3K14Ac peptide displacement; 4.4% of 360,000 active; also: nearly all actives have a fitted effect of over 60% in size
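BAZ2B 50 nM plus b-H3(5-23)K14Ac 50 nM, PBS pH 7.4/0.01% Tween-20, 30 min RT; compound added (max 110 uM), 30 min RT; streptavidin donor/Ni-chelate acceptor beads 10 ug/mL final, 20 min dark; AlphaScreen read.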
Sfp PPTase inh: qHTS Assay for Inhibitors of Bacillus subtilis Sfp phosphopantetheinyl transferase (PPTase) | Biochemical Sfp PPTase activity, qHTS | 4'-phosphopantetheinyl transferase ffp (Bacillus subtilis), Q9F4F7 | 3.5% of 310,000 active | Potency, µM, hits mostly inhibitors;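 also: the enzyme is Sfp with the accession as filed and its product quenches rhodamine fluorescence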
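Reaction rates are the 30-min fluorescence difference (ex 525, em 598 nm) in wells containing 15 nM Sfp, 5 uM rhodamine-CoA and 12.5 uM BHQ-2-YbbR at pH 7.6 with 10 mM MgCl2.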
HP1b binding inh: HTS for Inhibitors of HP1-beta Chromodomain Interactions with Methylated Histone Tails; AlphaScreen HP1-beta / biotin-H3K9me3 peptide binding; 0.56% of 390,000 active; Potency, µM (series often up to 114 µM), usual class: inhibitors; Chromobox protein homolog 1 (Homo sapiens), P83916; also: nearly all actives have a fitted effect of over 70% in size
Target sequence (P83916 whole entry, looked up): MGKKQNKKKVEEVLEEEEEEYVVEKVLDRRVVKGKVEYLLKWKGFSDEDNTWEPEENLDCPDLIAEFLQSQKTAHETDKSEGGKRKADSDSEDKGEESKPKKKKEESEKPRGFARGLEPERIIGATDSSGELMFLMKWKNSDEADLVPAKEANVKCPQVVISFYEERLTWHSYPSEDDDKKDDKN
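HP1-beta protein (50 nM final) preincubated 30 min at room temperature with biotinylated H3(1-18)K9me3 peptide (50 nM) in PBS pH 7.4, 0.01% Tween-20, then compound added for 30 min. AlphaScreen streptavidin donor/nickel chelate acceptor beads (10 ug/mL final), 30 min dark, luminescence read.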
L3MBTL1 inh: qHTS Assay for the Inhibitors of L3MBTL1. Lethal(3)malignant brain tumor-like protein 1 (Homo sapiens), Q9Y468. AlphaScreen L3MBTL1–H3K9me1 peptide binding. Potency, µM (titrated, usually from 57.1 µM), usual class: inhibitors. 0.66% of 230,000 active. AID 485360, 2010; also: nearly all actives have a fitted effect of over 60% in size
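L3MBTL1 50 nM + b-AHA-H3(1-15)K9me1 75 nM, 30 min RT; compound added, 30 min RT; streptavidin donor/Ni-chelate acceptor beads 10 ug/mL each final, 30 min RT dark; AlphaScreen read.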
JMJD2A Tudor inh: qHTS Assay for Inhibitors of JMJD2A-Tudor Domain; AlphaScreen JMJD2A-Tudor / H3K4me3 peptide binding; Potency, µM (highest dose often 114 µM), hits mostly inhibitors; 4.4% of 390,000 active; AID 504339, 2011; also: nearly all actives have a fitted effect of over 50% in size
G9a block: qHTS Assay for Inhibitors of Histone Lysine Methyltransferase G9a; G9a H3K9 monomethylation, AlphaScreen, 2 h; AID 504332, 2011; Potency, µM (series often up to 102 µM), hits mostly inhibitors; Histone-lysine N-methyltransferase EHMT2 (Homo sapiens), Q96KQ7; 8.8% of 350,000 active; also: nearly all actives have a fitted effect of over 75% in size
Target sequence (Q96KQ7 913-1193 limits assumed): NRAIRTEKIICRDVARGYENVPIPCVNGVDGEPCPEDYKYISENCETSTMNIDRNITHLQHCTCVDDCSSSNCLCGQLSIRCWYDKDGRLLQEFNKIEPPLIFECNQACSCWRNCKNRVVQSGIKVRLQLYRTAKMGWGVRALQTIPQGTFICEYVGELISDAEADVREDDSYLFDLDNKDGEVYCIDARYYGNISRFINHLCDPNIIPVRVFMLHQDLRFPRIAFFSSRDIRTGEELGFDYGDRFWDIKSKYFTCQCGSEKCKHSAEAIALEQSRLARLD
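Readings reflect AlphaScreen signal from monomethyl-H3K9 antibody detection. HMT at 20 nM; substrate b-H3K9 500 nM; cofactor SAM 20 uM; 2 h RT reaction; compounds tested as titrations in qHTS with 15 min preincubation.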
A number is an active result; n = inactive; u = inconclusive; x = no result shown; [ ] = dose if it differs, or a comment. Hits are enriched below; roughly 12% of the tested compounds scored in any of these assays. Calls follow the shape of the dose curve; as a rule, active = well fitted curve in the direction sought with a large enough effect; inconclusive = small, poorly fitted or top-dose-only effect, or another doubt; inactive = no such curve, though single readings can be large; an effect the other way counts as inactive or inconclusive.

SMILES	BAZ2B inh	Sfp PPTase inh	HP1b binding inh	L3MBTL1 inh	JMJD2A Tudor inh	G9a block
Cn1c(=O)n(C)c2cc(NS(=O)(=O)c3ccc(F)cc3)c(NCc3ccccc3)cc21	n	x	n	x	u	11.2µM
COc1cccc(-c2nc(SCC(=O)Nc3ccc4c(c3)OCCO4)c(-c3ccc(C)cc3)[nH]2)c1	u	x	n	x	u	u
Cc1cc([N+](=O)[O-])nn1CC(=O)Nc1sc2c(c1C(N)=O)CCCC2	n	n	n	n	n	31.6µM
Cc1cc([N+](=O)[O-])c(C)cc1-c1ccc(/C=N/NC(=O)c2cccnc2)o1	u	n	n	n	n	45µM
CCN(CC(=O)Nc1ccc(NC(C)=O)cc1)C(=O)/C=C/c1ccco1	n	x	n	n	n	50µM
CC(=O)NC(=S)Nc1sc2c(c1C#N)CCCCC2	n	50µM	n	n	n	45µM
O=C(N/N=C/c1ccc(-c2ccccc2[N+](=O)[O-])o1)c1cncc(Br)c1	n	u	u	n	u	32µM
Cc1cc(C)cc(N(C)S(=O)(=O)c2nnc(NC(=O)COc3ccc(C)c(C)c3)s2)c1	n	x	n	x	n	n
CCN1CCN(c2ccc(S(=O)(=O)N3CCOCC3)cc2NC(=O)/C=C/c2ccc(OC)c(OC)c2)CC1	n	x	n	n	n	14µM
CSCC[C@H](NC(=O)NCc1ccccc1F)C(=O)O	n	n	n	n	n	45µM
Cc1cccc(Nc2nnc(-c3ccc(C)c(S(=O)(=O)N4CCN(C)CC4)c3)c3ccccc23)c1	u	x	n	x	n	18µM
Cc1cccc[n+]1CC(=O)/C=C1\N(C)c2ccccc2C1(C)C	n	n	n	n	n	n
COc1ccc(Cl)cc1S(=O)(=O)n1nnc2ccccc21	u	n	n	n	n	50µM
O=C(CN1C(=O)/C(=C/c2ccccc2)SC1=S)Nc1ncc(Cc2ccccc2)s1	n	n	n	x	n	50.1µM
Cc1cccc(N2CCN(CC(=O)NCC3CCCCC3)CC2)c1C	50µM	n	u	n	5µM	28µM
O=C(N/N=C/c1c(O)ccc2ccccc12)c1ccc(Br)o1	56µM	n	n	x	u	u
CCN1CCN(C(=O)/C(=C/c2ccco2)NC(=O)c2ccccc2)CC1	n	n	n	x	n	u
Cc1ccc(C(=O)C(OC(=O)CNC(=O)COc2ccccc2C)c2ccccc2)cc1 (stereo not drawn)	x	x	n	x	n	x
Cc1nn(CCC(=O)Nc2ccc(Cl)cc2)c(C)c1S(=O)(=O)N1CCCCC1	n	x	n	x	n	n
CCOC(=O)C1CCN(C(=O)C2COc3ccccc3C2)CC1 (stereo not drawn)	n	x	n	x	n	n
Nc1cccc(-c2c[nH]c3ncc(-c4cccnc4)cc23)c1	x	x	n	x	18µM	x
Cn1c(CCC(=O)Nc2ccc(F)cc2)nc2cc(S(=O)(=O)N3CCOCC3)ccc21	n	x	n	n	n	n
CCOc1ccc(C2=NC(c3cccs3)=Nc3ccc(C(C)C)cc3N2)cc1	22µM	x	n	x	20µM	10µM
CCOC(=O)C(=Cc1ccc(-n2ccnc2)cc1)C(=O)OCC	u	n	n	x	n	45µM
Cc1c(NC(=S)N/N=C/c2cc([N+](=O)[O-])ccc2O)c(=O)n(-c2ccccc2)n1C	5.6µM	n	n	32µM	28µM	56µM
SMILES	BAZ2B inh	Sfp PPTase inh	HP1b binding inh	L3MBTL1 inh	JMJD2A Tudor inh	G9a block
Cc1cccc(OCCNc2cc(N3CCN(CCO)CC3)ccc2[N+](=O)[O-])c1	u	n	n	n	u	44.7µM
O=C(CN1C(=O)C(c2ccccc2)Oc2cccnc21)NCc1ccccc1F (stereo not drawn)	n	n	n	x	20µM	n
CN(C)c1ccc(CC2C(=O)Nc3ccccc32)cc1 (stereo not drawn)	u	45µM	28µM	u	7.1µM	3.2µM
O=c1cc[nH]c2c(C(F)(F)F)cccc12	n	n	n	n	n	n
CCCCN1CCc2nc(Nc3ccc(OC)cc3OC)ncc2C1	u	x	n	x	u	n
Cc1ccccc1Nc1oc(-c2ccccc2)nc1-c1cccs1	x	n	x	x	x	x
Cc1ccc(-n2c(-c3cccc(C)c3)n[nH]c2=S)cc1	n	n	n	x	20µM	n
CCOC(=O)/C=C1\CN(CCC(C)C)S(=O)(=O)c2ccccc21	n	n	n	n	n	35µM
COc1ccc(OC)c([C@@H]2Nc3ccc(C(=O)O)cc3[C@@H]3C=CC[C@@H]32)c1	n	x	n	x	u	u
CCc1ccc(-n2c(=O)c3c4c(sc3n(CC(=O)NC(C)CC)c2=O)CCCC4)cc1 (stereo not drawn)	n	x	n	x	n	n
Fc1ccc(Nc2nc(-c3cccc(Cl)c3)c3c(n2)-c2ccccc2OC3)c(F)c1	n	x	n	x	n	n
N#Cc1c(NC(=S)NC(=O)c2ccccc2)sc2c1CCC2	n	22µM	n	n	45µM	2.8µM
COc1c(O)ccc(/C=C(\C#N)c2nc3ccccc3[nH]2)c1[N+](=O)[O-]	39.8µM	n	u	n	u	7.94µM
CCCC(C)NC(=O)c1c2c(nc3ccccc13)CCC2 (stereo not drawn)	50.1µM	n	n	u	n	n
CCCCC1CCC(C(=O)N2CC(=O)Nc3ccc(C)cc3C2c2ccc(F)cc2)CC1 (stereo not drawn)	n	x	n	x	n	n
O=[N+]([O-])c1ccc(S(=O)(=O)Nc2cccc(-c3ccc(N4CCOCC4)nn3)c2)cc1	n	x	n	n	n	25.1µM
O=[N+]([O-])c1ccc(O)c(-c2nc(-c3ccccc3)c(-c3cccs3)[nH]2)c1	35.5µM	n	u	n	44.7µM	n[0.501 µM]
O=C(COC(=O)/C=C/c1cccc(Cl)c1)Nc1ccc(N2CCOCC2)cc1	x	x	n	n	n	x
COc1ccc(C(NC(=O)c2cc(OC)ccc2OC)c2ccccc2)cc1 (stereo not drawn)	n	n	n	x	n	n
c1ccc(-c2csc3ncn4nnnc4c23)cc1	n	n	u	n	14µM	n[12.7 µM]
CC(=Nc1ccc(C)cc1C)c1sc2ccccc2c1O	u	n	n	n	56.2µM	u
Clc1cccc(C2Nc3cccc4cccc(c34)N2)c1	u	n	u	n	u	x
COc1ccc(Nc2ccc(N3C(=O)CCC3=O)cc2[N+](=O)[O-])cn1	n	n	n	u	n	n
